Laboratory results from PubChem BioAssay (Tox21).
Unmarked numbers belong to inactive results. Records with an inconclusive call do not appear. Where a call stands in place of a potency, no number is given. The source made the active and inactive calls. Unless noted, the call rests on the fitted dose curve; in most records, active means well fitted curve in the direction sought with a large enough effect in the repeat runs; inconclusive means weak or mixed curves; inactive means no such curve, though single readings can be large; an effect the other way counts as inactive or inconclusive.

Key:
[1] = qHTS assay to identify small molecule antagonists of the sonic hedgehog signaling (Shh) pathway (AID 1259369; calls by dose curve; further: nearly all actives have a fitted effect of over 45% in size; further: potency means the concentration at half of the fitted maximal effect)
Procedure, shortened: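 Read-out is luminescence from a firefly luciferase gene controlled by the Gli1 response element, in 3T3Gli1-Luc cells pre-incubated 4hr then exposed to compounds and conditioned medium for 24hr.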

[2] = target: Estrogen receptor beta (Homo sapiens) (UniProt Q92731); experiment: qHTS assay to identify small molecule agonists of the estrogen receptor beta (ER-beta) signaling pathway (AID 1259377; active means well fitted activation curve with a large enough effect in the signal ratio in the repeat runs, not every such curve was filed as active; the % refers to the signal ratio)
Sequence of Estrogen receptor beta (Homo sapiens) (Q92731 whole entry, looked up): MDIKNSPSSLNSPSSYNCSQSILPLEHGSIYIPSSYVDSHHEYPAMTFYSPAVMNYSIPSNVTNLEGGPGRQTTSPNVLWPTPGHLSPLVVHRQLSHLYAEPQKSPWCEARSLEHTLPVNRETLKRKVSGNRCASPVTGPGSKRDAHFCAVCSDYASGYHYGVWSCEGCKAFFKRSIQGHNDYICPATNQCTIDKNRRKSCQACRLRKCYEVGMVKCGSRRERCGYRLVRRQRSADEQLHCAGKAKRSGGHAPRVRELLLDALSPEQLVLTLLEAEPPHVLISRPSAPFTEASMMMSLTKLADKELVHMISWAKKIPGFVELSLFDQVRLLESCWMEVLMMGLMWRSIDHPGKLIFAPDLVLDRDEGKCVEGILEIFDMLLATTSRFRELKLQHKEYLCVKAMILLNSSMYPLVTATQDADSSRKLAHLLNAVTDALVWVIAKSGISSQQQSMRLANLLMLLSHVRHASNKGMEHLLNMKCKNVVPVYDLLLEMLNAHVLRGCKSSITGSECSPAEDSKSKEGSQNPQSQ
Procedure, shortened: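 Ratiometric beta-lactamase FRET read-out came after 2 h substrate loading at room temperature. It followed 16 h compound treatment at 37C of GripTite HEK293T cells carrying a UAS-bla reporter, plated in 2% charcoal-stripped FBS medium.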

[3] = target: Estrogen receptor beta (Homo sapiens) (UniProt Q92731); experiment: qHTS assay to identify small molecule antagonists of the estrogen receptor beta (ER-beta) signaling pathway (AID 1259378; active means well fitted inhibition curve with a large enough effect in the signal ratio in the repeat runs, not every such curve was filed as active; the % refers to the signal ratio; further: potency means the concentration at half of the fitted maximal effect)
Procedure, shortened: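 ER-beta-UAS-bla HEK293T (GripTite) cells in 2% charcoal-stripped FBS medium were preincubated 6 hr at 37C, dosed with compound, then stimulated with 1 nM E2 (final) for 16 hr; beta-lactamase reporter read by B/G FRET fluorescence after 2 hr substrate loading.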

[4] = qHTS assay to identify small molecule agonists of the androgen receptor (AR) signaling pathway in the presence of an antagonist - cell viability counter screen (AID 1259379); further: nearly all actives have a fitted effect of over 25% in size; further: potency means the concentration at half of the fitted maximal effect
Procedure, shortened: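 Each compound was tested at 15 concentrations on MDA-kb2 cells in the presence of 3.0uM nilutamide. Viability was measured by CellTiter-Fluor fluorescence after a 16 hr incubation at 37C in a CO2-free atmosphere.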

[5] = qHTS assay to identify small molecule agonists of the estrogen receptor beta (ER-beta) signaling pathway - cell viability counter screen (AID 1259380); further: nearly all actives have a fitted effect of over 30% in size
Procedure, shortened: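 Compounds dissolved in DMSO were pin-transferred onto ER-beta-UAS-bla HEK293T cells that had settled 6 hr, and exposure ran 16 hr at 37C. Following the reporter read, CellTiter-Glo luminescence after 30 min at room temperature indicated cytotoxicity.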

[6] = qHTS assay to identify small molecule antagonists of the estrogen receptor beta (ER-beta) signaling pathway - cell viability counter screen (AID 1259382); further: series mostly up to about 92 µM; nearly all actives have a fitted effect of over 55% in size
Procedure, shortened: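 CellTiter-Glo ATP luminescence measured after the LiveBLAzer read in the same wells; ER-beta-UAS-bla HEK293T cells, 16 hr compound treatment with 1nM 17-beta-estradiol agonist at 37C, 5% CO2.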

[7] = qHTS assay to identify small molecule agonists or antagonists of the thyroid stimulating hormone receptor (TSHR) signaling pathway - wild type cell line counter screen (AID 1259384; calls by dose curve)
Procedure, shortened: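 Wild-type HEK293 cells were plated 18 h at 37 C/5% CO2, pin-dosed with compound plus Ro20-1724 medium, held 30 min at room temperature, then given cAMP-d2 and anti-cAMP-cryptate; fluorescence was read after 1 h. Fifteen concentrations, triplicate.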

[8] = qHTS assay to identify small molecule agonists of the estrogen receptor alpha (ER-alpha) signaling pathway in the presence of an antagonist - cell viability counter screen (AID 1259386);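 further: cells exposed to compounds for 22 h at 37 °C before the viability read; nearly all actives have a fitted effect of over 30% in size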; further: potency means the concentration at half of the fitted maximal effect
Procedure, shortened: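 Using estrogen-depleted VM7Luc4E2 cells, the 15-concentration compound series was applied together with 10.0nM ICI-182,780 and incubated 22hr at 37C/5% CO2. Cell viability was then scored by CellTiter-Fluor.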

[9] = target: Progesterone receptor (Homo sapiens) (UniProt P06401); experiment: qHTS assay to identify small molecule agonists of the progesterone receptor (PR) signaling pathway (AID 1346784; calls by dose curve; further: nearly all actives have a fitted effect of over 30% in size)
Sequence of Progesterone receptor (Homo sapiens) (P06401 whole entry, looked up): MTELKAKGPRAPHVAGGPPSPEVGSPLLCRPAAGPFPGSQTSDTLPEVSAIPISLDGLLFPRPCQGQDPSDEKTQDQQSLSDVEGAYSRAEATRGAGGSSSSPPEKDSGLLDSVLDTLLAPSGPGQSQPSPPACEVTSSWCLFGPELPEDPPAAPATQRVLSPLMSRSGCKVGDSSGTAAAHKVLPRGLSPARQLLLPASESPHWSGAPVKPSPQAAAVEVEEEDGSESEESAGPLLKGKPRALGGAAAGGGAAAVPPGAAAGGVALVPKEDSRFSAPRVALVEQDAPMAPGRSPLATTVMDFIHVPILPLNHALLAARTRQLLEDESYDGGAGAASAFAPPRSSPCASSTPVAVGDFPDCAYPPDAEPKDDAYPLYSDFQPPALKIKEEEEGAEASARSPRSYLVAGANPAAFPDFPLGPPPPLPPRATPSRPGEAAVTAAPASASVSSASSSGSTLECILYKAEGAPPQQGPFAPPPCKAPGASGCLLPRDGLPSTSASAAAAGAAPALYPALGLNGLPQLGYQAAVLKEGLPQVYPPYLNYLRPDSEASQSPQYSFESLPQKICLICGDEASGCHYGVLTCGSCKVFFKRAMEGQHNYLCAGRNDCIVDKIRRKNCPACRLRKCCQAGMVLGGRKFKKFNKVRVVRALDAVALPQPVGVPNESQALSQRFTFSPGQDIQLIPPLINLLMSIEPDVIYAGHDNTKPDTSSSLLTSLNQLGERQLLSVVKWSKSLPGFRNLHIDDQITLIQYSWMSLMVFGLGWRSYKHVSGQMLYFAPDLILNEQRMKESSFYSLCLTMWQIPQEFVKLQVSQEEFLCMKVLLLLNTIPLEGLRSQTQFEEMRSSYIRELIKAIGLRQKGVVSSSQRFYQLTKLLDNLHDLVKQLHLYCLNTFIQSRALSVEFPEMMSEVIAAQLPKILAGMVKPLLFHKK
Procedure, shortened: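 Agonist qHTS: compounds pinned onto 3,000 PR-UAS-bla HEK 293T cells per well in charcoal-stripped serum medium, 16hr at 37C, then beta-lactamase activity measured by LiveBLAzer FRET fluorescence after 2 hours at room temperature.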

[10] = target: Progesterone receptor (Homo sapiens) (UniProt P06401); experiment: qHTS assay to identify small molecule antagonists of the progesterone receptor (PR) signaling pathway (AID 1346795; active means well fitted inhibition curve with a large enough effect in the signal ratio in the repeat runs, not every such curve was filed as active; the % refers to the signal ratio)
Procedure, shortened: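 Antagonist mode with agonist R5020 at 1 nM final and 16 hr incubation at 37C. Reporter was beta-lactamase driven by UAS in HEK293T (PR-UAS-bla), 2% charcoal-stripped serum; signal from LiveBLAzer FRET substrate, 2 hr at room temperature.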

[11] = qHTS assay to identify small molecule agonists of the progesterone receptor (PR) signaling pathway - cell viability counter screen (AID 1346799; calls by dose curve; further: nearly all actives have a fitted effect of over 45% in size)
Procedure, shortened: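 Cytotoxicity measured by CellTiter-Glo luminescence (30 min, RT) in the same wells as the PR beta-lactamase agonist read. Those HEK293T cells had 16 h compound treatment at 37 C in 2% charcoal-stripped FBS medium.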

[12] = qHTS assay to identify small molecule antagonists of the TGF-beta/Smad signaling pathway - cell viability counter screen (AID 1346824); further: nearly all actives have a fitted effect of over 50% in size
Procedure, shortened: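 SBE-bla HEK 293T cells were plated overnight at 37 C, then given compounds in DMSO plus TGF-beta1 (added as 0.25 ng/mL solution) for 5 hr. After the bla read, CellTiter-Glo was added to the same wells and luminescence read after 30 min at room temperature.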

[13] = qHTS assay to identify small molecule agonists of the TGF-beta/Smad signaling pathway - cell viability counter screen (AID 1346829); further: top concentration of the series differs between compounds; nearly all actives have a fitted effect of over 45% in size
Procedure, shortened: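 CellTiter-Glo luminescence readout; SBE-bla HEK 293T cells, overnight plating, compound 5 hr at 37 C/5% CO2, then bla substrate 2 hr RT, then CellTiter-Glo 30 min RT.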

[14] = qHTS assay to identify small molecule agonists of the TGF-beta/Smad signaling pathway (AID 1346859; active means well fitted activation curve with a large enough effect in the signal ratio in the repeat runs, not every such curve was filed as active; the % refers to the signal ratio; further: series mostly up to about 77 µM)
Procedure, shortened: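 Fluorescence (ex 405 nm; em 460 and 530 nm) was read 2 h after LiveBLAzer FRET substrate at RT. The preceding compound treatment of overnight-plated SBE-bla HEK293T cells lasted 5 h at 37 C.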

[15] = target: Thyrotropin-releasing hormone receptor (Homo sapiens) (UniProt P34981); experiment: qHTS assay to identify small molecule antagonists of the thyrotropin-releasing hormone receptor (TRHR) signaling pathway (AID 1346877; active means well fitted inhibition curve with a large enough effect in the repeat runs, not every such curve was filed as active; further: series mostly up to about 51 µM)
Sequence of Thyrotropin-releasing hormone receptor (Homo sapiens) (P34981 whole entry, looked up): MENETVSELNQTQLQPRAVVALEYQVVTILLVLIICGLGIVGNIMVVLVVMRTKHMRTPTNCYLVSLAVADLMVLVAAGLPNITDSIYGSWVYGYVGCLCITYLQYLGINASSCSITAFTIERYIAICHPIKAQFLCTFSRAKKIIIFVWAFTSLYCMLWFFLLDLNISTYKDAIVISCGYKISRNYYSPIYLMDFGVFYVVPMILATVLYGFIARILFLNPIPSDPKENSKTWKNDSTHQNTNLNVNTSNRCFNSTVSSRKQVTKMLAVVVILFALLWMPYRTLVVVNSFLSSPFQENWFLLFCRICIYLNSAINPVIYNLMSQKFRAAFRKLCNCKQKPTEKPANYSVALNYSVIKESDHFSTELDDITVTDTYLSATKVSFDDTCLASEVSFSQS
Procedure, shortened: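 Calcium signal in dye-loaded TRHR/HEK293 cells; compounds added 5 min before TRH (1 nM final); fluorescence monitored 3 min at 1 s steps.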

[16] = target: Thyrotropin-releasing hormone receptor (Homo sapiens) (UniProt P34981); experiment: qHTS assay to identify small molecule agonists of the thyrotropin-releasing hormone receptor (TRHR) signaling pathway (AID 1346891; calls by dose curve; further: series mostly up to about 58 µM)
Procedure, shortened: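 Agonist-mode intracellular calcium readout: kinetic fluorescence over 3 min at 1 s intervals after compound addition to TRHR-HEK293 cells (18 h seeded, 2 h dye-loaded at 37 C). Fifteen concentrations, triplicates.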

[17] = target: Androgen receptor (Homo sapiens) (UniProt P10275); experiment: qHTS assay to identify small molecule agonists of the androgen receptor (AR) signaling pathway in the presence of an antagonist (AID 1259381; calls by dose curve; further: nearly all actives have a fitted effect of over 15% in size)
Sequence of Androgen receptor (Homo sapiens) (P10275 whole entry, looked up): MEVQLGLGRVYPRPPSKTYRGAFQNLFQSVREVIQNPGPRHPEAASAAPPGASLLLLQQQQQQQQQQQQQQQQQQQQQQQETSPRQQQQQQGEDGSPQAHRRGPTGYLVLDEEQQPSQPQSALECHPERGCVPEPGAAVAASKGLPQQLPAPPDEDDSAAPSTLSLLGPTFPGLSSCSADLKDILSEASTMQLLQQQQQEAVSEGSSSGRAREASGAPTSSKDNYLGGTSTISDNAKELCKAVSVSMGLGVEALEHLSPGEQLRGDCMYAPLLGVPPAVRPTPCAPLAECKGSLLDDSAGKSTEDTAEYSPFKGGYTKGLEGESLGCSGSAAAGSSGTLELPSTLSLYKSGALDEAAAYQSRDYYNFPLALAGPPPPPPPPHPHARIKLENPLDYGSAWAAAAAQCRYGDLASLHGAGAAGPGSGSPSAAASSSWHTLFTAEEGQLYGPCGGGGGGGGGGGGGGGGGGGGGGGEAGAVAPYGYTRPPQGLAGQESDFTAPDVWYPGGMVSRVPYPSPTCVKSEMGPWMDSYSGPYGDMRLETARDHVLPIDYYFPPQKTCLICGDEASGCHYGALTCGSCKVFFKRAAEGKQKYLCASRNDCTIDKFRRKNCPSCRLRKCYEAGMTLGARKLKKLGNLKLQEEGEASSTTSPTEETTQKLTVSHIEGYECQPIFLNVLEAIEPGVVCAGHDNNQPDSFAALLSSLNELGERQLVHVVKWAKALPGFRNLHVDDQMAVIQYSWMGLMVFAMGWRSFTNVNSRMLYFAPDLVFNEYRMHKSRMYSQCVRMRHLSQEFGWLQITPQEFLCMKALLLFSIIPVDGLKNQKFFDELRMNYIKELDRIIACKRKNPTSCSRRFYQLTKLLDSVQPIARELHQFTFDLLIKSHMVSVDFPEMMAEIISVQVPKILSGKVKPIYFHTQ
Procedure, shortened: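 Plated MDA-kb2 cells (3,000/well) were pre-incubated 5hr, given nilutamide (3.0uM final) or buffer, then dosed with compounds in DMSO at 15 concentrations. Luciferase activity was quantified by luminescence after 16hr at 37C.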

[18] = target: Thyrotropin receptor (Homo sapiens) (UniProt P16473); experiment: qHTS assay to identify small molecule antagonists of the thyroid stimulating hormone receptor (TSHR) signaling pathway (AID 1259385; calls by dose curve; further: nearly all actives have a fitted effect of over 20% in size; further: potency means the concentration at half of the fitted maximal effect)
Sequence of Thyrotropin receptor (Homo sapiens) (P16473 whole entry, looked up): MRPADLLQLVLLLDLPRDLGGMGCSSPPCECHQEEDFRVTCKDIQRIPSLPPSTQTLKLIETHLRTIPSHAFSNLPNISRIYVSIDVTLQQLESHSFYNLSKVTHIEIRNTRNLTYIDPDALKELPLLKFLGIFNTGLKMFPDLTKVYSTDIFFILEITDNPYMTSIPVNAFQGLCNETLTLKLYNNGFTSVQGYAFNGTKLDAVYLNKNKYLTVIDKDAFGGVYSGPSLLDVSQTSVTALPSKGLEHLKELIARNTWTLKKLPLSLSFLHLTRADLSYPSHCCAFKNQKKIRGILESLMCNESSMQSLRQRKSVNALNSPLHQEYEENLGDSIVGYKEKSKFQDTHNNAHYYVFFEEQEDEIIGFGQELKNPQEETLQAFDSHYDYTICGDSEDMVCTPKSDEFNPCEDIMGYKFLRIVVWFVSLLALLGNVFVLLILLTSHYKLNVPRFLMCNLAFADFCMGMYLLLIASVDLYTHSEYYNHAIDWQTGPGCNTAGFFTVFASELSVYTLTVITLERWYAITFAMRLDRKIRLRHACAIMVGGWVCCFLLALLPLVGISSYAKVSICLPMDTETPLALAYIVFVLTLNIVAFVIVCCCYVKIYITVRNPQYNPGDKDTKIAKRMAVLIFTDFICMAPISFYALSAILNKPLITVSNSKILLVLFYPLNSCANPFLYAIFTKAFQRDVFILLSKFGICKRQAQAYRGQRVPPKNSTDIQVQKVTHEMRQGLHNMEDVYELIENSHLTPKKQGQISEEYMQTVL
Procedure, shortened: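 TSHR-HEK293 cells were plated and held 18 h at 37C/5% CO2, then given compound plus Ro20-1724 and stimulated with TSH at 1.5 ng/mL final. After 30 min at room temperature, cAMP was detected with cAMP-d2/anti-cAMP-cryptate (1 h) by fluorescence.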

[19] = qHTS assay to identify small molecule antagonists of the progesterone receptor (PR) signaling pathway - cell viability counter screen (AID 1346798); further: series mostly up to about 92 µM; nearly all actives have a fitted effect of over 50% in size
Procedure, shortened: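 Cytotoxicity read as CellTiter-Glo luminescence (30 min, room temperature) in the same wells as the beta-lactamase readout. HEK293T PR-UAS-bla cells in charcoal-stripped 2% FBS received compound and R5020, then 16 h at 37C, 5% CO2.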

[20] = target: Estrogen receptor (Homo sapiens) (UniProt P03372); experiment: qHTS assay to identify small molecule agonists of the estrogen receptor alpha (ER-alpha) signaling pathway in the presence of an antagonist (AID 1259383; calls by dose curve; further: top concentration of the series differs between compounds; nearly all actives have a fitted effect of over 15% in size)
Sequence of Estrogen receptor (Homo sapiens) (P03372 whole entry, looked up): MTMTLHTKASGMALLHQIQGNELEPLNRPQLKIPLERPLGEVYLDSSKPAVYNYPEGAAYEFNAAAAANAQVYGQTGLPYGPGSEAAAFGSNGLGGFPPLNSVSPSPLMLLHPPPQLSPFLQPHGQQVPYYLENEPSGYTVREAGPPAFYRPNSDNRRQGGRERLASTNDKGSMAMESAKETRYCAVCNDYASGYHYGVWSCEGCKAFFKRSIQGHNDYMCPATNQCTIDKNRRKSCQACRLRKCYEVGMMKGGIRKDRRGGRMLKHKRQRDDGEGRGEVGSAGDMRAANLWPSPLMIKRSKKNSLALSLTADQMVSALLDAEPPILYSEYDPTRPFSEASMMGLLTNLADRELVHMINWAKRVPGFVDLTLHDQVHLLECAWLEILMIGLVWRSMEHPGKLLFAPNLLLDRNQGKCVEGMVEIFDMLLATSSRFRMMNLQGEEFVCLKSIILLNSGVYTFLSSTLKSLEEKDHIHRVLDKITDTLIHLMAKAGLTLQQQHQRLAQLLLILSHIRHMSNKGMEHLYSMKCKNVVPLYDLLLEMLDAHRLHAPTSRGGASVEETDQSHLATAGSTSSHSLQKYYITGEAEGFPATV
Procedure, shortened: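 Luminescent ERE-luciferase reporter, VM7Luc4E2 cells (endogenous ER-alpha); 10.0nM ICI-182,780 final; 15-point compound titration; 22hr at 37C; ONE-Glo, 30min RT.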

SMILES	Potency [1]	Potency [2]	Potency [3]	Potency [4]	Potency [5]	Potency [6]	Potency [7]	Potency [8]	outcome [9]	Potency [10]	Potency [11]	Potency [12]	Potency [13]	outcome [14]	outcome [15]	Potency [16]	Potency [17]	Potency [18]	Potency [19]	Potency [20]
NCc1ccccc1	inactive	inactive	inactive	inactive	inactive	inactive	inactive	inactive	inactive	inactive	inactive	inactive	inactive	inactive	inactive	inactive	–	–	–	–
Cc1cc(C)c(S(=O)(=O)O)cc1N=Nc1cc(S(=O)(=O)O)c2ccccc2c1O	inactive	inactive	inactive	27.3 µM (active)	inactive	inactive	–	27.3 µM (active)	inactive	inactive	inactive	inactive	inactive	inactive	inactive	inactive	inactive	inactive	inactive	–
Cc1ncsc1CCO	inactive	inactive	inactive	inactive	inactive	inactive	–	inactive	–	–	inactive	inactive	inactive	inactive	inactive	inactive	–	inactive	inactive	inactive
CC1(C)[C@H]2CC[C@]1(C)[C@H](O)C2	inactive	inactive	inactive	inactive	inactive	inactive	inactive	–	inactive	inactive	inactive	inactive	inactive	inactive	inactive	inactive	–	–	inactive	–
CC(C)(C)c1cc(O)c(C(C)(C)C)cc1O	30.6 µM (active)	inactive	30.6 µM (active)	54.5 µM (active)	–	inactive	–	–	inactive	–	–	inactive	inactive	inactive	–	inactive	inactive	61.1 µM (active)	–	inactive
CCCC(=O)OCC	68.6 µM (active)	inactive	inactive	inactive	–	inactive	inactive	inactive	inactive	inactive	inactive	inactive	inactive	inactive	inactive	inactive	–	inactive	inactive	inactive
CCCCOC(O)CC (configuration not stated)	inactive	inactive	inactive	inactive	inactive	inactive	inactive	inactive	inactive	inactive	–	inactive	inactive	inactive	inactive	inactive	inactive	inactive	–	inactive
Cc1c(Cn2ccnc2)c2ccccc2n1CCC(=O)O	inactive	inactive	inactive	inactive	inactive	inactive	inactive	–	inactive	–	inactive	inactive	inactive	inactive	–	–	–	inactive	inactive	–
Cc1ccc(C)o1	inactive	inactive	inactive	inactive	inactive	inactive	inactive	–	inactive	inactive	inactive	inactive	inactive	inactive	inactive	inactive	–	inactive	inactive	–
CC(=O)SCc1ccco1	inactive	inactive	inactive	inactive	inactive	inactive	–	inactive	inactive	inactive	inactive	inactive	inactive	inactive	inactive	inactive	inactive	inactive	–	inactive
CCCCCCCCCO	inactive	inactive	inactive	inactive	–	inactive	inactive	inactive	inactive	–	–	inactive	inactive	inactive	inactive	inactive	–	inactive	inactive	inactive
Cc1ccc(C(C)c2ccc(C)c(C)c2)cc1C	inactive	inactive	inactive	inactive	inactive	inactive	inactive	–	inactive	–	inactive	inactive	inactive	inactive	inactive	inactive	–	–	inactive	inactive
CCCCCCOC(=O)CCC	inactive	inactive	inactive	inactive	inactive	inactive	inactive	inactive	inactive	inactive	inactive	inactive	inactive	inactive	inactive	inactive	–	–	inactive	–
Cc1cccc(OCCOc2cccc(C)c2)c1	inactive	inactive	inactive	inactive	inactive	inactive	inactive	inactive	inactive	–	inactive	inactive	inactive	inactive	inactive	inactive	–	inactive	–	inactive
CCCc1ccccc1	inactive	inactive	inactive	inactive	inactive	inactive	inactive	–	inactive	–	inactive	inactive	inactive	inactive	inactive	inactive	–	inactive	inactive	inactive
